KCNQ2 block: rat KCNQ2 potassium channel inhibitors, primary screen, cell-based, CHO-K1, FluxOR thallium flux, B-score; Potassium voltage-gated channel subfamily KQT member 2 (Rattus norvegicus), O88943; 20 min; stronger effect = lower value; B-score at 10 µM; hit rate 1.1% among 310,000; AID 2156, 2009;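 active = fluorescence ratio B-score at most minus 3 library SDs, with starting brightness B-score within 2 library SDs, cut at about -5.5 in these data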
Target sequence (O88943 whole entry, looked up): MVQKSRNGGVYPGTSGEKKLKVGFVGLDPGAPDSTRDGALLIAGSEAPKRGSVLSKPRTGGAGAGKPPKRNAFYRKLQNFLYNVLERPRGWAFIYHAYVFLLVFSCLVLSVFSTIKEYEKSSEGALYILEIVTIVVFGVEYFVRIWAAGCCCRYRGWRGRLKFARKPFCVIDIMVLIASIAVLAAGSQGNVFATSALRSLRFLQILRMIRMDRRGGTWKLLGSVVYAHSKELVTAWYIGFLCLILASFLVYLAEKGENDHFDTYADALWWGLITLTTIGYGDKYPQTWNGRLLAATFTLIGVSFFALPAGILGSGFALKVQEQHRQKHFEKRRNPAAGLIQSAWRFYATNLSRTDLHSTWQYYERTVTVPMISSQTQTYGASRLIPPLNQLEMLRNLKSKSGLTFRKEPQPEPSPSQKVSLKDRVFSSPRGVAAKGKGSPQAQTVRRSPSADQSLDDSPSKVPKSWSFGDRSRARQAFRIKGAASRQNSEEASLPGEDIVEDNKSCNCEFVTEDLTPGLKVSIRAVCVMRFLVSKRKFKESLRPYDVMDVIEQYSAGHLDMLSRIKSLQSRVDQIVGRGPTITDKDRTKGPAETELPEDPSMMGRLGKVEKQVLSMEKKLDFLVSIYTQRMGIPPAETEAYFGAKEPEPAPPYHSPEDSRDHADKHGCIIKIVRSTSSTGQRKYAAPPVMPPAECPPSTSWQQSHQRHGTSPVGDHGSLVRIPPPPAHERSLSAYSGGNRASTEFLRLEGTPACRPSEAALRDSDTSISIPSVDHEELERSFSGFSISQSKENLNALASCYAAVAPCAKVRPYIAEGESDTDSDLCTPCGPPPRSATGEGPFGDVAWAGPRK
KCNQ2 enhance: potentiators of rat KCNQ2 potassium channel; CHO-K1 KCNQ2, FluxOR thallium flux fluorescence; stronger effect = higher value; Potassium voltage-gated channel subfamily KQT member 2 (Rattus norvegicus), O88943; B-score at 10 µM; hit rate 0.54% among 310,000;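 active = fluorescence ratio B-score at least 3 SD of library B-scores, with initial fluorescence B-score within 3 of them, cut at about 5.3 in these data; same plate scores as AID 2156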;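 note: B-score of peak minus minimum over baseline fluorescence ratio after K+ and Tl+ stimulus; positive B-score means potentiation of KCNQ2 with more thallium influx and brighter signal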
A number is an active result; . = inactive; / = no result given. Sampled rows, rich in hits. Any-hit rate of the full collection: about 1.6%.

SMILES | KCNQ2 block | KCNQ2 enhance
Cc1ccccc1-c1nc(C#N)c(N2CCC(C)CC2)o1 | -8.1 | .
O=C(Nc1cc(Cl)cc(Cl)c1)C(c1ccccc1)N1CCCCC1 (stereo not drawn) | -6.41 | .
CNC(=O)NC(=O)C(NC1CCCc2ccccc21)c1ccccc1 (stereo not drawn) | . | /
CCC(=O)c1ccc(OCC(O)CNC(C)c2ccccc2)cc1 (stereo not drawn) | . | .
O=C(N/N=C/c1ccc(OC(=O)c2ccccc2)c([N+](=O)[O-])c1)c1ccc(O)cc1 | . | .
OC(c1ccc(F)cc1)(C1CCCCC1)C(CN1CCOCC1)c1ccccc1 (stereo not drawn) | -5.7 | .
COc1ccc2cc(CCNS(=O)(=O)c3c(C)cc(C)cc3C)c(=O)[nH]c2c1 | . | /
CC(C)(C)OC(=O)N1CCC(CC2CC(c3cccc(Br)c3)=NO2)(C(=O)NCC2CCCCC2)CC1 (stereo not drawn) | -8.1 | .
CCOc1ccc(C(C)NC(=O)C2CCCC2)cc1 (stereo not drawn) | . | .
CC(C)(C)C1=CC(O)(c2ccccc2)C=C(C(C)(C)C)C1=O | . | .
Cc1ccc(C2=NOC(C)(c3nnc(-c4cccc(Cl)c4)o3)C2)cc1 (stereo not drawn) | . | /
COCc1c(C(=O)OC)nnn1-c1ccc(C(F)(F)F)cc1[N+](=O)[O-] | . | .
COc1ccccc1NC(=O)Cn1c([N+](=O)[O-])cnc1C | . | .
CCc1ccccc1Nc1nc(N)nc(CSCC(=O)Nc2ccc(C)c(C)c2)n1 | . | 19
O=C(CCNC(=O)c1ccccc1)Nc1cccnc1 | . | /
COc1ccc(C(CCN2CCOCC2)c2c(O)cc(OC)cc2OC)cc1 (stereo not drawn) | . | .
Cc1ccc(C)c(NS(=O)(=O)c2cc(C(=O)NCCSC3CCCCC3)ccc2C)c1 | . | /
CCOC(=O)N/N=C(\C)c1ccc(C)c([N+](=O)[O-])c1 | . | .
O=C(NCc1csc(-c2ccccc2)n1)c1cc(F)cc2c1OCOC2 | -6.11 | .
O=C(NCCc1ccccc1)c1ccc(Cl)cc1[N+](=O)[O-] | . | /
Cc1ccc(CN(Cc2cccnc2)C(=O)CN2C(=O)COc3ccccc32)o1 | . | /
COc1ccc(CN(C)CC2CCCN(CCc3ccc(Cl)cc3)C2)cc1OC (stereo not drawn) | . | /
Cc1ccc(OCC(=O)N2N=C(c3ccc(Cl)cc3)CC2c2ccco2)c([N+](=O)[O-])n1 (stereo not drawn) | -8.31 | .
Cc1c(O)nc(SCC(=O)Nc2ccc3c4c(cccc24)CC3)n(-c2ccccc2)c1=O | . | 12
Cc1nc(SC(C(=O)c2ccccc2)c2ccccc2)nc2ccccc12 (stereo not drawn) | . | /
SMILES | KCNQ2 block | KCNQ2 enhance
S=c1nccc(-c2ccc(Cl)cc2)[nH]1 | . | /
O=C(Nc1ccc(F)cc1)C(NC1CCCCC1)c1ccccc1 (stereo not drawn) | -6 | .
CC(C)(C)NC(=O)c1cc(-c2ccc3c(c2)OCO3)nc2ccccc12 | -5.62 | .
Cc1ccccc1-n1ncc2c1CC(C)(C)CC2NC(=O)CCCN1CCCC1=O (stereo not drawn) | . | .
Cc1cccc(-c2nc(CS(=O)CC(=O)N3CCc4ccccc4C3)c(C)o2)c1 (stereo not drawn) | -7.77 | .
Cc1c(C)n(CCN(C)C)c2ccc(C(=O)OCCN(C)C)cc12 | . | .
CCOC(=O)N1CCN(CC(=O)Nc2cc(OC)c(OC)cc2C#N)CC1 | . | .
CC1=C(C(=O)N(C)C)C(c2ccc(C)s2)NC(=S)N1 (stereo not drawn) | . | .
O=C(c1cnn2c(C(F)(F)F)cc(-c3ccc(F)cc3)nc12)N1CCc2ccccc2C1 | -6.3 | .
COc1ccccc1NC(=O)CN1CCN(c2ccccc2F)CC1 | -5.81 | .
CCOC(=O)C1=C(c2ccccc2)NC(SCC(=O)Nc2cccc(C)c2)=C(C#N)C1c1ccco1 (stereo not drawn) | . | .
Cc1ccc(C(=O)CSc2nc(C(C)C)nc3ccccc23)cc1 | . | .
Cc1ccc[n+](CC(=O)c2ccc(Br)cc2)c1C | . | /
O=C(c1ccc(COc2ccc3c(c2)CCC3)o1)N1CCN(c2ccccc2)CC1 | -7.99 | .
COc1ccc(Cl)cc1NC(=O)NCC1CCN(Cc2cc(C)ccc2C)CC1 | . | /
Cc1ccc(NC(=O)CCc2nnc3ccc(N4CCC5(CC4)OCCO5)nn23)cc1F | . | /
Cc1ccc(C)c(C2NC(=O)c3ccccc3N2)c1 (stereo not drawn) | -5.6 | .
CN(c1ccc(OCC(=O)Nc2nc3ccccc3s2)cc1)S(=O)(=O)c1ccccc1 | . | /
Cc1cccc(COCC(Cc2ccccc2)N2CCN(C(=O)c3ccc(Cl)c(Cl)c3)CCC2=O)c1 (stereo not drawn) | . | /
CCOC(=O)C1CCCN(C(=O)c2cnn3c(C(F)(F)F)cc(-c4ccccc4)nc23)C1 (stereo not drawn) | . | /
O=C(COC(=O)CNC(=O)c1cccc([N+](=O)[O-])c1)NCc1ccco1 | . | .
COc1ccc(S(=O)(=O)N(CC(=O)NCc2ccccn2)Cc2ccccc2)cc1 | . | /
CC(C)OC(=O)c1c(NC(=O)c2ccco2)sc2c1CCCCC2 | -6.32 | .
COc1ccc(/C=C/C(=O)c2ccccc2)cc1COc1ccccc1F | -7.6 | .
